Only some compounds are listed: those with a hit (about 3.1% of all), similar ones and a draw of the others.
E coli Lon inh: inhibitors of E. coli Lon protease, primary screen, biochemical, fluorescence polarization | P0A9M0 | purified E. coli Lon protease | inhibition, % at 7.94 µM | hit rate 0.42% among 360,000 | AID 602123, 2011; in the data active = inhibition above about 13%, passing the limit was not always enough;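 note: 0% = enzyme with probe and DMSO and 100% = no enzyme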
pPAFAH FP inh: pPAFAH enzyme inhibitors, primary screen, biochemical, fluorescence polarization, human; Platelet-activating factor acetylhydrolase (Homo sapiens), Q13093; recombinant pPAFAH, FP-rhodamine probe fluorescence polarization; inhibition, % at 3.39 µM; hit rate 1.5% among 330,000; AID 463082, 2010;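 active = inhibition above the mean inhibition across the screen plus 3 SD, cut at about 25% in these data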;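 note: inhibitors block binding of the rhodamine activity-based probe so polarization drops; 0% = enzyme with DMSO and 100% = wells lacking pPAFAH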
PAFAH1B3 FP inh: PAFAH1B3 enzyme inhibitors, primary screen, biochemical, fluorescence polarization, human; hit rate 0.28% among 340,000; inhibition, % at 3.39 µM; recombinant PAFAH1B3, FP-rhodamine probe;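 active = inhibition above the screen-wide average of all tested compounds plus 3 SD, cut at about 25% in these data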;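 note: 0% = enzyme with DMSO only and 100% = wells lacking PAFAH1B3 protein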
PAFAH2 inh: PAFAH2 enzyme inhibitors, primary screen, biochemical, fluorescence polarization, human. recombinant PAFAH2, FP-rhodamine activity probe. inhibition, % at 3.39 µM. hit rate 0.99% among 340,000. AID 492956, 2010. Platelet-activating factor acetylhydrolase 2, cytoplasmic (Homo sapiens), Q99487;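 active = inhibition above the mean over all tested compounds plus 3 SD, cut at about 30% in these data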;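 note: inhibitors block probe labeling of enzyme so polarization drops; 0% = enzyme with DMSO and 100% = wells lacking PAFAH2 protein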
Rin1-Abl PPI inh: inhibitors of Rin1-Abl protein binding, primary screen, biochemical, TR-FRET | Tyrosine-protein kinase ABL1 (Homo sapiens) + Ras and Rab interactor 1 (Homo sapiens), … | inhibition, % at 7.35 µM | hit rate 0.4% among 360,000; in the data active = inhibition above about 5%, passing the limit was not always enough
PAFAH1B2 inh: PAFAH1B2 enzyme inhibitors, primary screen, biochemical, fluorescence polarization, human; Platelet-activating factor acetylhydrolase IB subunit alpha2 (Homo sapiens), P68402; recombinant PAFAH1B2, FP-rhodamine activity probe; inhibition, % at 3.39 µM; hit rate 1.2% among 340,000; AID 492953, 2010;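 active = inhibition above the mean of all tested compounds plus 3 SD, cut at about 24% in these data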;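 note: 0% = enzyme with DMSO and 100% = wells lacking PAFAH1B2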
The depositor's hits bear a star; x = no result given.

SMILES | E coli Lon inh | pPAFAH FP inh | PAFAH1B3 FP inh | PAFAH2 inh | Rin1-Abl PPI inh | PAFAH1B2 inh
CCOC(=O)CC(SP1(=S)OCC2(CC=CCC2)CO1)C(=O)OCC (stereo unspecified) | -7 | x | 5 | 1 | 4 | 4
O=C1CN=C(c2ccccc2)c2ccccc2N1Cc1ccc(C(F)(F)F)cc1 | 10 | 3 | 1 | 4 | 3 | 59*
CN(C)[C@@H]1C(=O)C(C(N)=O)=C(O)[C@@]2(O)C(=O)C3=C(O)c4c(O)cccc4[C@@](C)(O)[C@H]3C[C@@H]12 | x | 73* | x | x | x | x
CCOC(=O)[C@]12Cc3ccccc3[C@H]1N(CCC(=O)OC)C(=O)c1cc(OC)ccc12 | 7 | x | x | x | x | x
O=C(N/N=C/c1c(O)n(Cc2ccc(F)cc2)c(=S)[nH]c1=O)c1ccncc1 | -7 | 16 | -9 | -7 | 1 | 42*
O=C(CCc1ccccc1)N1Cc2cc(N3CCCCC3)ccc2-n2nncc2C1 | -21 | x | x | x | 0 | x
Clc1cccc(N2Cc3cc(-c4ccccc4)ccc3-n3nncc3C2)c1 | 16 | x | x | x | 1 | x
CN1C(=O)NC(=O)/C(=C/c2ccc([N+](=O)[O-])o2)C1=O | x | 12 | x | x | x | x
O=C(O)CCn1cc(C=C2C(=O)NC(=S)NC2=O)c(-c2cccc(Cl)c2)n1 | -6 | 1 | -1 | -3 | 2 | 7
O=P1(c2ccccc2)CC=CC1 | -6 | x | x | x | 1 | x
CN1C(=O)C(=Cc2ccc(-c3cccc(Cl)c3)o2)C(=O)N(C)C1=O | x | 12 | x | x | x | x
c1coc(CN2Cc3ccccc3-n3nncc3C2)c1 | -7 | x | x | x | 1 | x
C/C=C(\C)C(=O)OC1C(C)=C2C(C1OC(=O)CCCCC)C(C)(OC(C)=O)CC(OC(=O)CCC)C1(O)C2OC(=O)C1(C)O (stereo unspecified) | x | 38* | x | x | x | x
O=C1NC(=O)C(=Cc2ccc(SC3CCCCC3)o2)C(=O)N1 | -15 | 12 | 13 | 45* | 1 | 88*
O=C(O)c1ccc2c(c1)C1C(Cl)C(Sc3ccccc3[N+](=O)[O-])CC1C(c1cccc([N+](=O)[O-])c1)N2 (stereo unspecified) | 2 | x | 41* | 52* | 3 | 24
O=c1c2ccccc2nc(/C=C/c2ccc(O)c(O)c2)n1-c1ccccc1 | -124 | 30* | 8 | 1 | 0 | -1
C[C@H](CO)N1C[C@H](C)[C@@H](CN(C)C(=O)Oc2ccccc2)OCc2cnnn2CCCC1=O | -5 | x | x | x | -2 | x
CCN(CC)C(=O)c1ccc2c(c1)C1C=CCC1C(C(=O)O)N2 (stereo unspecified) | 11 | x | 40* | 40* | 7 | 20
Cn1cccc1/C=C1/C(=O)NC(=O)N(Cc2ccc(F)cc2)C1=O | -37 | 13 | 22 | 12 | 1 | 29*
COc1ccc(C(SCC(NC(=O)OCc2ccccc2)C(=O)O)c2ccc(OC)cc2)cc1 (stereo unspecified) | -17 | x | x | x | 4 | x
C=CCN1C(=O)NC(=O)C(Cc2ccc(OC)c(OC)c2)C1=O (stereo unspecified) | -16 | 8 | 7 | 4 | 4 | 2
O=c1[nH]c(=O)n(Cc2ccc(F)cc2)c(O)c1C=NCCCn1ccnc1 | -6 | 7 | 2 | 5 | -2 | 5
NCC(O)c1cc(O)c(O)cc1F (stereo unspecified) | -9 | 27* | 2 | 4 | 2 | 1
CN(C)[C@@H]1C(=O)C(C(N)=O)=C(O)[C@@]2(O)C(=O)C3=C(O)c4c(O)ccc(Cl)c4[C@@](C)(O)C3C[C@@H]12 (stereo partly specified) | -19 | x | 20 | 10 | 10 | 10
O=C1NC(=O)N(Cc2ccccc2)C(=O)/C1=C\c1ccco1 | -96 | 20 | 8 | 11 | 2 | 7
SMILES | E coli Lon inh | pPAFAH FP inh | PAFAH1B3 FP inh | PAFAH2 inh | Rin1-Abl PPI inh | PAFAH1B2 inh
Cn1cccc1/C=C1\C(=O)NC(=O)N(Cc2ccccc2)C1=O | -44 | 11 | 10 | 17 | 4 | 9
O=C1NC(=S)SC1=Cc1ccc(N(CCCl)CCCl)cc1 | -255 | x | 6 | 9 | 5 | 28*
O=C1NC(=O)N(Cc2ccco2)C(=O)/C1=C/c1cccn1CCOc1ccccc1Cl | -120 | 26* | 6 | 28 | 4 | 15
CCc1cc2c(s1)NC(=O)CN=C2c1cccs1 | -2 | 33* | 5 | 2 | -1 | -1
O=c1[nH]c(=S)n(Cc2ccc(F)cc2)c(O)c1/C=N/N1CCCCCC1 | -11 | 0 | 0 | -3 | -1 | 33*
Cc1oc(-c2ccccc2Cl)nc1CN1C(=O)CN=C(c2ccccc2)c2ccccc21 | -3 | -1 | 2 | 9 | -1 | 2
CC(=O)O[C@H]1CCC2C3CC[C@H]4[C@@H](O)[C@H](O)CC[C@]4(C)C3CC[C@@]21C (stereo partly specified) | -39 | x | 7 | 0 | 2 | 0
O=[N+]([O-])c1cccc(C2N3CCCN23)c1 (stereo unspecified) | -2 | -2 | 7 | -8 | -1 | 5
O=C(O)c1cccc2c1NC(c1cccc([N+](=O)[O-])c1)C1CC(Sc3ccccc3[N+](=O)[O-])C(Cl)C21 (stereo unspecified) | 4 | x | 11 | 37* | 2 | 18
CN1C(=O)NC(=O)/C(=C/c2ccc([N+](=O)[O-])s2)C1=O | -26 | 25* | 23 | 29 | -1 | 22
O=C(O)CCn1cc(C=C2C(=O)NC(=O)NC2=O)c(-c2ccc(Br)cc2)n1 | 9 | 11 | 6 | -4 | -1 | 33*
O=c1[nH]c(=S)n(Cc2ccc(F)cc2)c(O)c1C=NCCCn1ccnc1 | -2 | 3 | -2 | -16 | -3 | 30*
CCOC(=O)[C@]12Cc3cc4ccccc4cc3[C@H]1N(Cc1ccccc1)C(=O)c1cc(OC)ccc12 | 8 | x | x | x | x | x
CCCCN1C(=O)/C(=C\c2ccco2)C(=O)N(CCc2ccccc2)C1=O | -113 | 29* | -18 | 9 | -1 | -4
CN1OC[C@@H]2CN[C@H](c3ccc(Br)cc3)C[C@@H]21 | 9 | x | x | x | -1 | x
CSCCC(c1nnnn1-c1ccc2c(c1)OCCO2)N1CCC(n2c(=O)[nH]c3ccccc32)CC1 (stereo unspecified) | 2 | x | x | x | 10 | x
CNC(=O)Oc1ccc(C(=O)N2c3ccccc3NC(=O)C2C)cc1 (stereo unspecified) | -13 | 7 | 11 | -2 | 2 | 48*
O=C1NC(=O)N(CCNc2ncc(C(F)(F)F)cc2Cl)C(=O)C1Cc1ccc(Cl)cc1 (stereo unspecified) | 3 | 7 | 13 | 2 | -2 | 29*
Cc1ccc(Sc2ccc(C=C3C(=O)N(C)C(=O)N(C)C3=O)o2)cc1 | -116 | 8 | -6 | 2 | 1 | 57*
CN(Cc1cccc(-c2ccncc2)c1)C(=O)Oc1ccc([N+](=O)[O-])cc1 | -13 | x | x | x | x | x

Screening data deposited in PubChem by The Scripps Research Institute Molecular Screening Center.
